# From PubChem BioAssay
# HIF-2a inh: HIF-2a inhibition. 786-0 RCC cells HIF-2a reporter, luciferase luminescence, overnight. inhibition, % at 18.8 µM. 0.72% of 360,000 active. AID 624352;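 active means inhibition of the luminescence signal of 40% or more relative to plate controls, in a single-dose primary screen at 18.75 µM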
# iPSC survival up: hiPSC single-cell survival enhancement; AID 602274; 0.044% of 360,000 active; ATPlite luminescence; 100% = ROCK inhibitor wells, 0% = DMSO; survival enhancement, % at 20 µM; in the data active means survival enhancement above about 18%;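 further: cells exposed to compounds for 16 hours before the ATP read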
# TWEAK Fn14 block: TWEAK-Fn14 signaling inhibition; AID 1159606; inhibition, % at 10 µM; 2% of 360,000 active; TWEAK-stimulated Fn14 reporter cells, luciferase luminescence, 8 h; in the data active means inhibition above about 50%
# CF NFkB block: blocks PAF-induced NF-kB reporter in cystic fibrosis cells | KKLEB NF-kB-GFP reporter, GFP fluorescence overnight | inhibition, % at 5 µM | 0.86% of 360,000 active;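 active means at least 50% inhibition at 5 µM, scaled per plate between neutral and stimulator controls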;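 further: PAF is a Pseudomonas aeruginosa culture filtrate used as stimulus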
# LGR2 inh: Drosophila LGR2 receptor signaling inhibition | 0.35% of 380,000 active | HEK293 LGR2, CRE-luciferase, bursicon-stimulated, 4 h | AID 720647 | inhibition, % at 9.99 µM;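 active means drop in luminescence signal, shown as inhibition above about 50% in the replicate tests, limit read from the data, passing the limit was not always enough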;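 further: agonist challenge used bursicon conditioned medium at about half maximal strength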
# KKLEB tox: CF airway cell cytotoxicity counter-screen; activity change (cytotoxicity), % at 5 µM; 0.36% of 360,000 active; KKLEB CF airway cells viability, ATPlite luminescence, overnight; active compounds read low; cells stimulated with P. aeruginosa culture filtrate;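 active means corrected activity change at or below -50% at 5 µM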
# Hits are given with their value; – = inactive; ? = inconclusive; · = not tested or not shown. Compounds with a hit are over-represented: about 2.3% of the library has one in this group of screens.
SMILES,HIF-2a inh,iPSC survival up,TWEAK Fn14 block,CF NFkB block,LGR2 inh,KKLEB tox
CCOc1cc(/C=N/NC(=O)c2nn(C)cc2Br)ccc1OCc1ccccc1Cl,–,–,57,–,–,–
CN(C)c1ccc2nc3ccc(=O)cc-3sc2c1,–,–,–,52,–,–
COc1cccc(/C=N/Nc2nccnc2Cl)c1O,–,–,65,–,76,–
COc1cc(/C=N/NC(=O)c2nnn(-c3nonc3N)c2C(C)C)ccc1OCc1ccccc1,–,–,62.5,–,–,–
O=C(CCNS(=O)(=O)c1cccc2nsnc12)Nc1ccc2c(c1)OCCO2,–,–,57.7,–,·,–
Cc1ccc(S(=O)(=O)N[C@H]2CC[C@H](CCn3cc(C4CCCCC4)nn3)O[C@@H]2CO)cc1,·,·,·,·,–,·
C[C@H](CO)N1C[C@H](C)[C@@H](CN(C)Cc2ccc(C(=O)O)cc2)Oc2ccc(NC(=O)C3CC3)cc2CC1=O,·,·,·,·,–,·
Cc1cc(C(=O)CSc2nc3ccccc3c(=O)[nH]2)c(C)n1CC1CCCO1 (configuration not stated),–,–,60,–,–,–
Cn1ncc2c(Nc3ccc(Br)cc3)nc(Nc3ccc(Br)cc3)nc21,–,–,53.0,–,–,–
Cc1c(C)c2ccc(OCC(=O)NCc3ccccn3)cc2oc1=O,–,–,–,–,–,–
COc1cc(C(=O)Nc2ccc(C)cn2)ccc1OCC(=O)N1CCOCC1,–,–,–,–,–,–
COc1ccc(N=Cc2oc3ccc4ccccc4c3c2O)cc1,–,–,–,–,–,–
O=C(Nc1ccccc1)C1=C[C@H](C2CCCCC2)C[C@H](OCc2ccc(CO)cc2)O1,–,–,–,–,–,–
COc1cccc(S(=O)(=O)Nc2ccc3c(c2)[C@@H]2C[C@H](CC(=O)NCc4cccc(F)c4)O[C@@H](CO)[C@@H]2O3)c1,·,·,·,·,–,·
COc1ccc(N)c2c1C(=O)c1ccccc1C2=O,–,–,–,–,–,–
Cc1cc(C=C2C(=O)c3ccccc3C2=O)c(C)n1-c1ccccc1,55.8,–,89.0,–,·,–
COc1ccc(S(=O)(=O)N(C)C[C@@H]2Oc3ccc(NC(=O)CCCN(C)C)cc3C(=O)N([C@@H](C)CO)C[C@@H]2C)cc1,·,·,·,·,–,·
CCc1ccc2c(Cl)c(C(=O)N/N=C/c3c[nH]c4ccccc34)sc2c1,–,–,–,–,·,–
CN(C(=O)c1cccc(NC(=O)Cc2ccc(NC(=O)C3CCCN(C(=O)CCc4ccccc4)C3)cc2)c1)C1CCC1 (configuration not stated),–,–,–,–,–,–
Cc1ccc(NC2=C(NC(=O)c3ccccc3)C(=O)c3ccccc3C2=O)cc1Cl,–,–,–,–,–,–
COc1ccc(C(=O)Nc2nnc(-c3cccs3)s2)cc1,–,–,55,–,?,–
CCOc1cc(/C=N/NC(=O)COc2ccc(Cl)cc2)ccc1OS(=O)(=O)c1ccccc1,–,–,54,–,·,–
O=C1OC2(CCCCC2)OC(=O)C1=CNc1nccs1,–,–,55.4,–,·,–
CCC(C(=O)Nc1ccc2c(c1)OCCO2)n1c(=O)[nH]c2ccccc2c1=O (configuration not stated),–,–,76.0,–,–,–
O=C(Nc1ccc(F)cc1F)c1ccc2c(c1)OCCO2,–,–,–,–,–,–
SMILES,HIF-2a inh,iPSC survival up,TWEAK Fn14 block,CF NFkB block,LGR2 inh,KKLEB tox
CO[C@H]1CN(C)C(=O)c2cc(NC(=O)Nc3ccccc3F)ccc2OC[C@@H](C)NC[C@H]1C,·,·,·,·,–,·
Cc1ccc(NC(=O)CC2Nc3ccccc3NC2=O)cc1Cl (configuration not stated),–,–,–,–,·,-52
C=C(CC[C@@H](O)C(C)(C)O)[C@H]1CC[C@]2(C)[C@@H]1CCC1[C@@]3(C)CC[C@H](O)C(C)(C)C3CC[C@]12C (some centres not stated),–,–,–,–,·,–
C[C@@H]1CN([C@@H](C)CO)C(=O)c2cc(NC(=O)c3ccccc3)ccc2O[C@@H](C)CCCCO[C@@H]1CN(C)S(=O)(=O)c1cccs1,·,·,·,·,–,·
C[C@@H]1CN([C@@H](C)CO)C(=O)c2cc(NS(=O)(=O)c3cn(C)cn3)ccc2O[C@@H]1CN(C)S(=O)(=O)c1cn(C)cn1,·,·,·,·,–,·
Cc1cc(N=Nc2ccc(C)c(N=Nc3cc(C)c(N)cc3N)c2)c(N)cc1N,–,–,69,–,–,–
CC(C)NC(=O)Nc1cccc2c1O[C@H](CN(C)C)[C@H](C)CN([C@@H](C)CO)C2=O,·,·,·,·,–,·
C/C(=C\c1cccc(Cl)c1Cl)C(=O)c1c(C)cc(C)[nH]c1=O,–,–,72,–,–,–
N=c1cc(C2(O)CCCCC2)n2c(nc3ccccc32)s1,–,–,64,–,·,–
COc1ccc(NC(=O)N(C)C[C@H]2Oc3ccc(NS(=O)(=O)c4ccc(C)cc4)cc3CC(=O)N([C@@H](C)CO)C[C@@H]2C)cc1,·,·,·,·,–,·
CCN1CCN(c2ccc(S(=O)(=O)N3CCCCC3)cc2NC(=O)/C=C/c2ccc(F)cc2)CC1,–,–,–,–,–,–
C[C@H](CO)N1C[C@H](C)[C@H](CN(C)C(=O)Nc2ccc(F)cc2)Oc2ccc(NC(=O)C3CCCCC3)cc2CC1=O,·,·,·,·,–,·
Cc1cc(CNC(=O)COc2cc(F)ccc2[N+](=O)[O-])c2ccccc2n1,–,–,77,–,–,–
COc1ccc2c3c(n(C)c2c1)[C@@H](CO)N(C(=O)CN(C)C)CC31CN(Cc2nccs2)C1,·,·,·,·,–,·
C[C@@H]1CN([C@@H](C)CO)S(=O)(=O)c2ccc(-c3ccccc3)cc2O[C@@H]1CN(C)S(C)(=O)=O,·,·,·,·,–,·
Brc1ccc(N/N=C(/N=Nc2nn[nH]n2)c2ccccc2)cc1,–,–,–,–,–,–
C[C@@H]1CCCCO[C@H](CN(C)S(=O)(=O)c2ccccc2)[C@H](C)CN([C@@H](C)CO)C(=O)c2cc(NS(=O)(=O)c3cn(C)cn3)ccc2O1,·,·,·,·,–,·
c1ccc(-c2csc3ncnc(NCCCN4CCOCC4)c23)cc1,–,–,–,–,·,–
COc1ccc(S(=O)(=O)Nc2ccc3c(c2)C(=O)N([C@@H](C)CO)C[C@H](C)[C@@H](CN(C)CC2CC2)O3)cc1,·,·,·,·,–,·
O=C(OCC(=O)c1c[nH]c2ccccc12)c1cccc(S(=O)(=O)N2CCCCCC2)c1,–,–,52,–,–,–
Cn1c(=O)c2nc(NCc3ccccc3)cnc2n(C)c1=O,–,–,–,–,–,–
O=c1c(O)cccc2cc(O)c(O)c(O)c12,–,–,78,–,–,–
CO[C@@H]1CN(C)C(=O)c2cc(NC(=O)c3ccno3)ccc2OC[C@H](C)N(S(C)(=O)=O)C[C@@H]1C,·,·,·,·,–,·
Cc1cc(C(=O)COC(=O)c2cccc(O)c2)c(C)n1C1CC1,–,–,54,–,73,–
Cc1nn(CC(=O)Nc2ccc3c(c2)OCO3)c(C)c1Cl,–,–,–,–,–,–
CCCNC(=O)N[C@@H]1CC[C@@H](CC(=O)NC2CCC2)O[C@H]1CO,·,·,·,·,–,·
